This passage reports inhibition results from PubChem BioAssay AID873 (PCMD, 2007).

Screen size: about 210,000 compounds; about 1,300 (0.62%) were called active.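 Rule for the calls: active = inhibition of 40% or more; inactive = the rest.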 The entries come from a sample that favours actives as a whole.

The target of the experiment is Kallikrein-5 (Homo sapiens) (UniProt Q9Y337). In words: human KLK5 protease inhibitors, primary screen, biochemical, 1536-well (AID 873).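 Note: 0% = enzyme controls without compound and 100% = no-enzyme blanks.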 The note with it: recombinant hK5, fluorogenic AMC substrate cleavage; at 5 µM; active compounds read high.
Kallikrein-5 (Homo sapiens), sequence (Q9Y337 67-293 limits assumed): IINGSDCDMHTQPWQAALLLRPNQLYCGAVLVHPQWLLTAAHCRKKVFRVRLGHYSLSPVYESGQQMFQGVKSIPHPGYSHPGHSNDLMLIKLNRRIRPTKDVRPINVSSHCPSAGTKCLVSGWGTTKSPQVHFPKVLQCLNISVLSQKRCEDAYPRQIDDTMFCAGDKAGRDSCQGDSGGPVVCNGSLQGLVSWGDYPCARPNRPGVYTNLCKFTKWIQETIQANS
On to `Cc1coc2cc3oc(=O)c(CCC(=O)O)c(C)c3cc12`, for which the inhibition was -1.04% (inactive). To `S=C(NCCc1ccccc1)Nc1ccccc1` belongs 2.79% (inactive); to `COc1ccc(-c2nn(C)c(=O)c3ccccc23)cc1CNC(=O)C1CCCCC1`, 1.08% (inactive). To `Cc1cccc(NC(=S)NC23CN4CN(CN(C4)C2)C3)c1` belongs 44.6% (active); to `O=c1c(Cl)c(NC2CC2)cnn1-c1ccccc1`, -14.4% (inactive); to `COc1cc(C(=O)N2CCN(C/C=C/c3ccccc3)CC2)cc(OC)c1C`, 46.4% (active). As for `CC1CC(C)CN(S(=O)(=O)c2cccc(C(=O)N3C(=O)c4cccc(N)c4C3=O)c2)C1` (stereo not given), the inhibition was 83.1% (active).

`COc1ccc(CNCCCO)cc1OC`: the inhibition is 46.4% (active). The value for `Cc1cc(=O)oc2cc(OCC(=O)Nc3nnc(C4CC4)s3)ccc12` was 5.43% (inactive); that for `Cc1nc(SCC(=O)N2CC(=O)Nc3ccccc32)c2c(C)c(C)sc2n1` was -0.11% (inactive). The value for `CCN1CCN(CCCCOc2ccccc2F)CC1` was -9.3% (inactive); that for `CSc1nnc(-c2ccc(C(F)(F)F)cn2)o1` was 2.93% (inactive). The value for `CC1CN(c2nc(Nc3ccccc3)nc(N)c2[N+](=O)[O-])CC(C)O1` (stereo not given) was 1.28% (inactive).

In the case of `O=C(Nc1ccc(S(=O)(=O)N2CCOCC2)cc1)c1ccc2ncsc2c1`, the inhibition was 6.27% (inactive). The value for `COc1ccc(Cl)cc1NC(=O)CCN1CCOCC1` was -1.88% (inactive); that for `CC(C)(C)OC(=O)NCCCCCC(=O)N/N=C/c1coc2ccccc2c1=O` was -0.18% (inactive); that for `O=C(CNC(=O)c1cc(=O)[nH]c2ccccc12)Nc1ccc(F)c(F)c1` was 5.97% (inactive). The value for `CC1CC(C)(C)n2c(O)c(N=NC(N)=S)c3cccc1c32` (stereo not given) was 50.7% (active); that for `CSc1ccc(CN(C)CC(=O)NCc2ccc(F)cc2)cc1` was -2.79% (inactive); that for `COc1cccc(C2Nc3cccc4cccc(c34)N2)c1` was -0.21% (inactive). To `Cc1nc(-c2ccc(Cl)cc2)sc1C1(C)CC(c2ccccc2F)=NO1` (stereo not given) belongs 2.17% (inactive); to `O=C(O)CCn1cc(/C=C/C(=O)c2ccc(Cl)cc2)c(-c2cccc(Br)c2)n1`, 121% (active). As to `CCOc1ccccc1N1CN(Cc2ccccc2)CNC1=S`, the inhibition is -6.7% (inactive). To `CCc1ccccc1NC(=O)c1cccs1` belongs -5.15% (inactive); to `CC(C)(C)C(=O)NNC(=O)c1ccc(Oc2cc(Cl)cc(Cl)c2)o1`, 4.32% (inactive). To `COc1cccc2c(C)c(C(=O)O)[nH]c12` belongs 90.6% (active); to `CCCOc1ccc(C(=O)NCCc2ccccc2)cc1`, -7.86% (inactive). The value for `O=c1[nH]c2cccnc2n1-c1ccc([N+](=O)[O-])cc1` was 0.04% (inactive).

Turning to `Cc1ncn2cc(-c3ccc(Cl)cc3Cl)[nH]c(=O)c12`, the inhibition is 63% (active). The value for `Cc1ccc(-c2csc(NC(=O)c3cccs3)n2)cc1` was -16.5% (inactive); that for `C=C1CCN([C@H](C(=O)NCc2cc(OC)c(OC)c(OC)c2)C(C)C)S(=O)(=O)c2ccccc21` was 0.63% (inactive); that for `O=S(=O)(c1ccc(NC(=S)NN=C(C2CC2)C2CC2)cc1)N1CCOCC1` was -9.15% (inactive). Take `Cc1onc(C(=O)NN)c1-c1csc(COc2ccccc2)n1`: the inhibition was -6.54% (inactive). The value for `COc1ccc(/C=C/c2nnc(NC(=O)C(C)C)s2)cc1` was 0.65% (inactive); that for `COc1ccc(OC)c(NC(=O)N[C@H](Cc2ccccc2)C(=O)NN)c1` was -9.7% (inactive); that for `CC12CN(NC(=O)c3ccc(Cl)cc3)C3(C#N)CC1CCC23C` (stereo not given) was 78.4% (active). To `CC(C)CNc1ncnc2c1cnn2Cc1ccc(Cl)cc1` belongs -1.93% (inactive). The value for `COc1ccc(OC)c(-n2c(-c3ccn[nH]3)n[nH]c2=S)c1` was -4.85% (inactive). Take `O=C(O)c1ccc(/C=N/NC(=S)NCc2ccccc2)cc1`: the inhibition was -1.6% (inactive).

Take `CC(C)c1csc(CN2CCC(CO)(Cc3ccccc3)CC2)n1`: the inhibition was 40.6% (active). To `Cn1c(=O)c2c(-c3cccc(Br)c3)c(C#N)c(N)nc2n(C)c1=O` belongs 2.05% (inactive); to `C=CCn1c(CNC(=O)c2ccco2)nnc1SCC(=O)c1ccc(OC)cc1`, 1.62% (inactive). In the case of `C/C(Cc1ccccc1)=N\NC(=O)CNC(=O)c1ccccc1Cl`, the inhibition was 47.7% (active).

Consider `CCOc1ccccc1NC(=O)CCc1ccc(C)o1`, for which the inhibition is 118% (active). As to `COc1ccc(CC(=O)NCC(=O)N/N=C/c2cc(Br)ccc2OC)cc1`, the inhibition was -3% (inactive). The value for `Cc1oc(CC(C)C)c(CN2CCCC2)c1C(=O)O` was 40.4% (active); that for `CCOc1ccccc1NC(=O)Nc1cc(OC)ccc1OC` was -0.87% (inactive); that for `CCCNc1c(N)c(=O)c1=O` was -0.24% (inactive). To `COc1cccc(N(CC(=O)Nc2cccc(F)c2)S(C)(=O)=O)c1` belongs 2.06% (inactive).

Turning to `Cc1cccc(NC(=O)/C(=C\c2ccco2)NC(=O)c2ccccc2)c1`, the inhibition is -17.2% (inactive). `Cc1cc(C)nc(Nc2n[nH]c(-c3ccccc3N)n2)n1`: the inhibition is -1.46% (inactive).

On to `Cc1cccc(N(C)C(=O)c2cc3c(=O)[nH]c4ccc(C)cc4c3s2)c1`, for which the inhibition is 1.34% (inactive). The value for `COc1ccccc1N1CCN(Cc2ccc(OC)c3ccccc23)CC1` was -4.66% (inactive). With `Cc1[nH]n(-c2ccccc2)c(=O)c1N=Nc1ccccc1C(=O)N1CCCCC1`, the inhibition is 3.28% (inactive). The value for `Nc1ccc2nn(-c3ccc(Cl)cc3)nc2c1` was -10.3% (inactive); that for `Cc1cccn2c(CNCC(C)Oc3cccnc3)c(C(=O)N3CCOCC3)nc12` (stereo not given) was -2.01% (inactive). To `O=C(Nc1ccc(Br)cn1)c1ccc([N+](=O)[O-])o1` belongs -4.1% (inactive); to `Cc1nc(SCC(=O)N2CCc3ccccc3C2)c2c(C)c(C)sc2n1`, 59.1% (active). Consider `COC(=O)c1nc(NC(=O)c2ccc(Cl)cc2)n[nH]1`, for which the inhibition is -14.4% (inactive). As for `CC12COC3(C(=O)Nc4ccc(Cl)cn4)CC1CCC32C` (stereo not given), the inhibition was -6.22% (inactive). The value for `Cc1nc2cc(NC(=O)Nc3cccc(F)c3)ccc2n1C` was 17% (inactive); that for `O=C(Nc1ccccc1F)c1ccccc1-c1ccccc1` was -10.7% (inactive); that for `Cc1ccc(OCC(O)CN2CCN(CC(O)COc3ccc(C)cc3Cl)CC2)c(Cl)c1` (stereo not given) was 45.3% (active). The value for `COc1ccc(CC2(CO)CCN(Cc3cnn(C)c3)CC2)cc1` was 5.76% (inactive). To `O=C(O)CCCCCCCCCC[n+]1ccccc1` belongs -3.11% (inactive).
